In PubChem BioAssay AID686978 (National Center for Advancing Translational Sciences (NCATS), 2013) one finds Potency data, which are given here for 104 compounds.

Hit rate of the full screen: of about 420,000 compounds, about 64,000 (15%) were called active. Roughly 27% stayed inconclusive and do not appear here. Calls follow the shape of the dose curve; as a rule, active = well fitted inhibition curve with a large enough effect; inconclusive = small, poorly fitted or top-dose-only effect; inactive = flat fitted curve, though single readings scatter. The list is a sample of the results. Entries that show only a call come without a potency.
Potency is read from the fitted curve at half-maximal effect.

This assay can be described thus: qHTS for Inhibitors of human tyrosyl-DNA phosphodiesterase 1 (TDP1): qHTS in cells in absence of CPT. Also: nearly all actives have a fitted effect of over 55% in size. The settings on record: DT40 Tdp1-/- hTDP1 cells, no CPT, ATP luminescence, 48 h; activity change, negative = growth inhibition: at 46.2 µM (top of the series). The source says:
Human tyrosyl-DNA phosphodiesterase 1 (TDP1) is a novel repair gene, and we propose to use it as a new target for anticancer drug development. TDP1 is not an essential protein, but under treatment with topoisomerase I poison (camptothecin: CPT), TDP1 works as a critical factor for cell survival. To directly identify novel TDP1 inhibitors active in a cellular environment, we have knocked-out the Tdp1 gene in chicken DT40 cells (Tdp1-/-) and generated a complemented counterpart cells that contains a stable transfection of the human TDP1 gene (Tdp1-/-;hTDP1 cells). For the primary screen, Tdp1-/-;hTDP1 cells will be exposed to small molecules in the presence or absence of CPT, and their growth kinetics will be evaluated after 48 hours by measuring ATP activity. […] The hit compounds will then be evaluated in the presence or absence of CPT using Tdp1-/- cells. […] In tertiary assays, biochemical gel-based assays will be used to assess whether the hit compounds specifically target TDP1.
To this end, we have screened this cell line against the MLSMR in two primary screens. In one screen we add CPT and in the other we screen in the absence of CPT; this AID represents the screen where CPT was absent.
NIH Chemical Genomics Center [NCGC]
NIH Molecular Libraries Probe Centers Network [MLPCN]
Assay Submitter (PI): Yves Pommier, NCI
DT40-hTDP1 cells without 20 nM Camptothecin (add 20 microL of DMSO in 1 L of cell culture medium) were dispensed at 400 cells/5microL/well in tissue culture treated 1536-well white wall/solid bottom assay plates (Greiner Bio-One North America, NC, U.S.A.) using a Multidrop Combi 8 channel dispenser (Thermo Fisher, Waltham, MA, USA). 23 nL compounds and controls were transferred using the pin tool (Kalypsys, San Diego, CA, USA) to the assay plates. The assay plates were then incubated at 37 masculineC for a minimum 48 hr. Three microL of Cell Titer Glo solution was added to the plates and incubated at RT in dark for 30 min. Luminescence was read using ViewLux (Perkin Elmer) with 1 sec exposure slow speed, high gain and 2x binning.
In general terms: In qHTS, concentration-response curves come from the screen itself.
On to `Brc1ccccc1C1N=C(c2ccccc2)NO1` (centres undefined), for which the Potency result is “inactive”. For `NC(=O)CCN1CCN(S(=O)(=O)/C=C/c2ccccc2)CC1` the value was “inactive”; for `COc1ccc(/C=N/N=C2/C(=O)Nc3ccccc32)cc1O`, “inactive”; for `COc1ccccc1CNc1nc(Nc2ccccc2Cl)c2sccc2n1`, 7.31 µM (active). For `O=C(NCCc1ccccc1)C(=O)NCC(c1ccco1)S(=O)(=O)c1ccccc1` (centres undefined) the value was “inactive”. For `Cc1cccc(CSc2nnc(C)c(=O)n2N)c1`, the Potency entry was “inactive”. `CNC(=S)N/N=C/c1ccc(N2CCOCC2)s1`: the Potency was 3.26 µM (active).

Turning to `O=c1cc(-c2ccccc2)n2c(SCc3ccccc3)nnc2[nH]1`, the Potency entry was “inactive”. For `CCOC(=O)[C@]12CCCC=C1N(CCC1=CCCCC1)C(=O)[C@H](CC(=O)N1CCCCC1)C2` the value was 5.17 µM (active); for `CNC[C@H](CC1CCCCC1)NC[C@H](NCCC1CCCC1)[C@H](C)O`, 20.6 µM (active); for `C=CCC[C@H](CCCCC)OC(=O)/C=C/[C@H](O)[C@@H](O)C[C@@H](O)CC=C`, 14.6 µM (active). For `COC1=CC(=O)OC(c2ccc(OC)cc2)C1` (centres undefined) the value was “inactive”; for `Nn1c(SCC(=O)Nc2nccs2)nnc1-c1ccco1`, “inactive”.

Regarding `CCCN(CCC)C(=S)Nc1cc(C(=O)OC)ccc1C(=O)OC`, the Potency is 18.4 µM (active).

Consider `COc1cncc(-c2cnc3sc(NCCc4ccccn4)nn23)c1`, for which the Potency was 13 µM (active).

On to `COc1ccc(N2CCN(C(=O)c3cn(C)c4ccc(S(=O)(=O)N5CCOCC5)cc4c3=O)CC2)cc1`, for which the Potency entry is “inactive”. For `Cc1ccc(S(=O)(=O)NC(=O)Nc2nc(-c3ccc(F)c(F)c3)cs2)cc1` the value was “inactive”; for `CC(=O)Cc1nsc(NC(=O)c2csc3c2CCCC3)n1`, “inactive”. For `O=C(OCC(=O)N1CCCC1)c1ccco1` the value was “inactive”. As to `COc1ccc(NC(=O)C2=C(C)NC(=O)NC2c2ccccc2[N+](=O)[O-])cc1` (centres undefined), the Potency entry was “inactive”. For `CN(CC(=O)Nc1ccccc1C(F)(F)F)C(=O)Cc1ccccc1F` the value was “inactive”; for `CCOC(=O)c1cc(NC(=O)c2cccnc2)ccn1`, “inactive”. On to `O=C1CN(C(=O)c2ccccc2F)C(c2ccc(F)cc2)c2cc(F)ccc2N1` (centres undefined), for which the Potency result is “inactive”. For `O=c1c2ccccc2c(-c2ccccc2)nn1Cc1ccccc1` the value was “inactive”.

As to `CN(C)CCCN(Cc1cc2cc3c(cc2[nH]c1=O)OCCO3)C(=O)NC1CCCCC1`, the Potency entry was “inactive”.

As for `Cc1[nH]c2ccccc2c1/C=C(/C#N)C(=O)NC(C)C`, the Potency result is “inactive”. For `NC(=S)N/N=C/c1ccc([N+](=O)[O-])cc1` the value was “inactive”; for `O=C(NCc1ccc(Cl)c(Cl)c1)c1cccnc1`, “inactive”.

With `CCOC(=O)c1[nH]c2ccc(OC)cc2c1NC(=O)N1CCOCC1`, the Potency result is “inactive”. For `Cc1nc(NC(=O)CCC(=O)O)sc1C(=O)N(C)C` the value was “inactive”; for `CC(=O)c1cnc(-c2ccccc2)s1`, “inactive”.

In the case of `CCC(C)(C)NC(=O)C(c1ccc(O)cc1)N(C(=O)Cn1nnc2ccccc21)c1ccc(NC(C)=O)cc1` (centres undefined), the Potency entry is “inactive”.

As for `CN(C)c1cc[n+](Cc2ccccc2)cc1`, the Potency was 0.411 µM (active). For `CN(C)CCNC(=O)Cc1ccc([N+](=O)[O-])cc1` the value was “inactive”; for `Cc1ccc2nc(COc3ccccc3NC(=O)Nc3ccc(F)c(Cl)c3)cc(=O)n2c1`, 14.6 µM (active).

`COC(C)(C)[C@]12CC(O)(C(C)C)ON1[C@H]1CCCCC1N2O` (some centres undefined): the Potency result is “inactive”. Consider `COc1ccc(NC(=O)CSc2nc(N)c(-c3ccccc3)c(=O)[nH]2)cc1`, for which the Potency result was “inactive”.

With `CC(=O)c1ccc(N2CCN(CC(O)c3ccccc3)CC2)cc1` (centres undefined), the Potency result is “inactive”. For the compound `Cc1ccc(N=Cc2c(O)cc(C)oc2=O)c(C)c1`, the Potency entry was “inactive”. For `CN(CC(O)COc1ccc(S(=O)(=O)N2CCOCC2)cc1Cl)C1CCCCC1` (centres undefined) the value was “inactive”. For `CCOC(=O)Cc1ncccc1C(=O)Nc1ccc(OC)cc1` the value was “inactive”; for `CC(=O)N1CCOc2ccc(S(=O)(=O)N3CCC(C(=O)Nc4ccccc4F)CC3)cc21`, “inactive”; for `O=C(NNC(=O)c1cc(S(=O)(=O)N2CCCCC2)ccc1Cl)c1ccccc1O`, 20.6 µM (active). For `CC(=O)C1C(c2cccc(Oc3ccccc3)c2)NC(=O)NC1(O)C(F)(F)F` (centres undefined) the value was “inactive”; for `CN(CCc1cn[nH]c1)C(=O)CC1C(=O)NCCN1Cc1cccc(Oc2ccccc2)c1` (centres undefined), “inactive”. Turning to `O=C(Nc1ccn(Cc2ccccc2F)n1)c1ccc(COc2ccc(Cl)cc2Cl)o1`, the Potency was 25.9 µM (active).

In the case of `COc1ccc(-c2ccc(C(=O)NC(C)C)c3occc23)c(C)c1`, the Potency was 16.4 µM (active).

In the case of `Cc1ccc(NC(=O)CCC(=O)c2ccc(Br)cc2)cc1`, the Potency result was “inactive”. For `CCOCCOC(=O)C1=C(C)N(C)C(=O)NC1c1ccccc1F` (centres undefined) the value was “inactive”. For `COc1ccccc1N(CC(=O)Nc1ccccc1C(=O)N1CCCC1)S(C)(=O)=O` the value was “inactive”.

Turning to `COc1cc(C2C(C(=O)Nc3ccc(F)cc3)=C(C)Nc3nc(CCCO)nn32)cc(OC)c1OC` (centres undefined), the Potency entry is “inactive”.

On to `O=C(NCc1nnc(SCC(=O)N2CCCCCC2)o1)c1ccc(F)cc1`, for which the Potency entry was “inactive”. As for `Cc1ccc(NS(=O)(=O)c2ccc(C(=O)NCCCN3CCOCC3)cc2)cc1`, the Potency entry was “inactive”.

For the compound `CN(C)C(CNC(=O)CCCOc1ccccc1)c1ccco1` (centres undefined), the Potency result was “inactive”. For `S=C1SCN(CCN2CCOCC2)CN1Cc1ccccc1` the value was 3.16 µM (active); for `COc1ccc(NC(=O)COC(=O)CNC(=O)C2CCCCC2)cc1`, “inactive”; for `CCOc1cc(/C=C(/C#N)c2ccc(Cl)cc2)cc(Cl)c1OCC(=O)O`, “inactive”. For `Cc1cccc(N)c1SC1CCCCC1O` (centres undefined) the value was “inactive”; for `CCOc1ccc2oc(C(=O)N(CC)CC(=O)Nc3ccc(NC(C)=O)cc3)c(C)c2c1`, “inactive”; for `CCn1cc(C(=O)NCC2CCCO2)c(=O)c2cc(S(=O)(=O)N3CCCCC3)ccc21` (centres undefined), “inactive”. For `O=C(Nc1ccc([N+](=O)[O-])cc1)c1cnn2c1NC(=C1CC1)C=C2C(F)F` the value was “inactive”; for `Cc1cccc(C(=O)NC(=S)N2CCN(c3ccc([N+](=O)[O-])cc3)CC2)c1`, 16.4 µM (active); for `CCN(CC(=O)NCc1ccc(F)cc1)S(=O)(=O)c1ccc(Cl)s1`, “inactive”. With `CCC(C(=O)OC)n1cnc2c(oc3ccccc32)c1=O` (centres undefined), the Potency result was “inactive”. As for `Cc1ccc(C(=O)NNC(=O)OC(C)(C)C)c(Cl)c1`, the Potency result was “inactive”.

Take `O=C(NNC(=O)c1ccccc1O)c1ccccc1O`: the Potency is 2.91 µM (active). On to `CN1CCC2(CC1)CCN(S(=O)(=O)c1ccccc1)CC2`, for which the Potency result was “inactive”. Take `Cc1ccc(S(=O)(=O)NC2CCCCCC2)cc1`: the Potency entry is “inactive”. For `CSCCC(NC(=O)COc1ccccc1)C(=O)OCC(=O)c1cc2ccccc2o1` (centres undefined) the value was “inactive”.

For the compound `Cc1ccc(S(=O)(=O)c2c[nH]c3ccc(Cl)cc3c2=O)cc1`, the Potency entry was “inactive”. For `CCCCOCCCNC(=O)C[C@@H]1C[C@@]2(C(=O)OCC)CCCC=C2N(CCC2=CCCCC2)C1=O` the value was 18.4 µM (active); for `CN1CCN(C(=O)C2=C[C@H](c3ccc4c(c3)OCO4)C[C@H](OCc3ccc(CO)cc3)O2)CC1`, “inactive”. For `Cc1nnc(SCc2cc(=O)[nH]c(N3CCN(Cc4ccccc4)CC3)n2)s1` the value was “inactive”; for `O=[N+]([O-])c1ccc(N(CCO)Cc2ccccc2)c([N+](=O)[O-])c1`, “inactive”. For `Cc1cc(C)cc(OCC(=O)Nc2nc3ccc([N+](=O)[O-])cc3s2)c1` the value was “inactive”; for `CCOC(=O)C1(C(F)(F)F)N=C(N(C)C)OC(N(C)C)=N1`, “inactive”. Consider `COc1ccc(N=C2SC(C(=O)Nc3ccc(F)cc3)CC(=O)N2C)cc1` (centres undefined), for which the Potency entry is “inactive”.

For the compound `COc1ccc(-c2csc3ncnc(Oc4ccc5c(C)cc(=O)oc5c4)c23)cc1`, the Potency result is “inactive”. For `O=C(Cn1[nH]c(=O)c2ccccc2c1=O)Nc1cccc(-c2nnc3n2CCCCC3)c1` the value was “inactive”. As to `O=C(Nc1cccc2ccccc12)N1CCN(Cc2ccc3c(c2)OCO3)CC1`, the Potency entry was “inactive”.

As to `O=C(CSc1ncn[nH]1)Nc1nsc(-c2ccccc2)n1`, the Potency entry was “inactive”. For `Cc1ccc(Cl)cc1NC(=O)CN1CCN(S(=O)(=O)N2CCOCC2)CC1` the value was “inactive”; for `COc1ccc(NC(=O)CN(C)C(=O)CNC(=O)C2CCCCC2)cc1`, “inactive”. In the case of `FC(F)Oc1ccccc1C1CC(c2ccc(Br)s2)Nc2ncnn21` (centres undefined), the Potency is 16.4 µM (active). For `Cc1ccc(NC(=O)C(C)OC(=O)Cc2c[nH]c3ccccc23)cc1S(=O)(=O)N1CCOCC1` (centres undefined) the value was “inactive”; for `C[C@@H]1CN([C@@H](C)CO)C(=O)c2cc(NC(=O)C3CC3)ccc2O[C@H]1CN(C)C`, “inactive”; for `CCOC(=O)C1CCN(S(=O)(=O)c2ccc3c(c2)N(C)C(=O)CC(=O)N3C)CC1`, “inactive”.

With `O=C(Nc1cccc(Cl)c1)c1cc([N+](=O)[O-])ccc1N1CCN(CCO)CC1`, the Potency entry was “inactive”.

As for `COCc1c(C(=O)N/N=C(\C)c2ccncc2)nnn1-c1nonc1N`, the Potency result was “inactive”. For `CC(C)Oc1ccc(S(=O)(=O)N2CCOCC2)cc1NC(=O)C1CCCC1` the value was “inactive”; for `CC1(C(=O)NCc2ccco2)Cc2c(-c3ccc4c(c3)OCO4)ccnc2O1` (centres undefined), 0.58 µM (active). For `Cc1cccc(-n2c(Cc3cc(=O)[nH]c(=O)[nH]3)nnc2SC(C)C)c1` the value was “inactive”; for `C=CCCC(=O)N1C[C@H]2CON(C)[C@H]2C[C@H]1c1cccc(Nc2ccccc2)c1`, “inactive”. For `COc1ccc(OC)c(CCNC(=O)CCn2ccc3cc(S(=O)(=O)N4CCCC4)ccc32)c1` the value was “inactive”; for `O=C(CNC(=O)c1ccc(Br)o1)Nc1ccccc1`, “inactive”. `CN(C)c1ccc(CN2CCOc3ccc(CN4CCC(O)(c5cccnc5)CC4)cc3C2)cc1`: the Potency was 16.4 µM (active). For `O=C(NC(=S)Nc1ccccc1N1CCCCC1)c1ccc(F)cc1` the value was “inactive”; for `Cc1cccc(C)c1NC(=O)C(c1ccccc1)N1CC(=O)Nc2ccccc21` (centres undefined), “inactive”. For `Cc1cc(C(=O)N2CCCC2(C)C(=O)O)c(C)o1` (centres undefined) the value was “inactive”; for `Cc1ccc(CCN2CC(C(=O)O)CC2=O)cc1` (centres undefined), “inactive”. For `COCc1c(C(=O)N/N=C/C2CC=CCC2)nnn1-c1nonc1N` (centres undefined) the value was “inactive”.

As for `Cc1cccc(S(=O)(=O)N(C)C[C@H]2OCc3cnnn3CCCC(=O)N([C@@H](C)CO)C[C@H]2C)c1`, the Potency entry is “inactive”.

Take `O=C(CSc1nnc(-c2ccc(NS(=O)(=O)c3ccccc3)cc2)o1)NCC1CCCO1` (centres undefined): the Potency result is “inactive”. With `COC(=O)[C@]1(C)CCC[C@@]2(C)C3CC[C@]4(OC(C)=O)C[C@@]3(CCC21)CC4=NO` (some centres undefined), the Potency is 16.4 µM (active).
